# Test results published in PubChem BioAssay.
# “And” between values parts separate entries of the source, which are not always exact repeats. Equal entries are not always repeated. Records with an inconclusive call do not appear. The source made the active and inactive calls.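 Rule for the calls, unless noted: active = normalized viability below 100% at a tested concentration; inactive = the rest.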
# How the values were obtained:
# [1] = growth inhibition of DIPG glioma cells, dose response, cell-based, SU-DIPG-XVII, MIPE5.0, CellTiter-Glo, qHTS (AID 1347060; cut-off not given, nearly all actives have AC50 up to about 26 µM;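 note: cells exposed to compound for 48 hours before viability readout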); settings: SU-DIPG-XVII viability, CellTiter-Glo ATP luminescence
# [2] = growth inhibition of DIPG glioma cells, dose response, cell-based, SU-DIPG-XIII, MIPE4.0, CellTiter-Glo, qHTS (AID 1347061; cut-off not given, nearly all actives have AC50 up to about 37 µM;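 note: cells exposed to compound for 48 hours before readout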); settings: SU-DIPG-XIII viability, CellTiter-Glo ATP luminescence
# [3] = growth inhibition of DIPG glioma cells, dose response, cell-based, SU-DIPG-IV, MIPE4.0, CellTiter-Glo, qHTS (AID 1347063; cut-off not given, nearly all actives have AC50 up to about 30 µM;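 note: compound exposure lasted 48 hours before the viability readout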); settings: SU-DIPG-IV viability, CellTiter-Glo ATP luminescence
# [4] = viability loss in pontine glioma line – cell-based, SU-DIPG-XXV, MIPE5.0, CellTiter-Glo, qHTS, dose response (AID 1347065; cut-off not given, nearly all actives have AC50 up to about 26 µM;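 note: cells exposed to compound for 48 hours before ATP readout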); settings: CellTiter-Glo ATP luminescence
# [5] = modifiers of HSF1 nuclear foci, imaging, Selleck Cancer Library (AID 1347162; in the data active = plate-normalised HSF1 focus index below about 0.46); settings: human cells, at 10 µM; SSMD: measured here: HSF1 foci SSMD mean; cell count: measured here: cell number; plate-normalised HSF1 focus index: stronger effect = lower value
# [6] = ovarian cancer cell viability with rucaparib, profiling panel, oncology-focused library, rucaparib conditional (AID 1508598); settings: patient-derived ovarian cancer cells, CellTiter-Glo viability, 144 h, stronger effect = lower value
# [7] = LFS_MB_P medulloblastoma growth inhibition, cell-based, chromothripsis tumors, cisplatin or BGB combos (AID 1671449; in the data active = inhibition above about 80%;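 note: cells exposed for 96 hours; 0% = vehicle DMSO and 100% = killing by high DMSO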); settings: LFS_MB_P medulloblastoma cells
# [8] = HDN33 neuroblastoma growth inhibition, cell-based, chromothripsis tumors, cisplatin or BGB combos (AID 1671450; in the data active = inhibition above about 80%;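 note: cells exposed to compound for four days; 0% = vehicle DMSO and 100% = cell killing by high DMSO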); settings: HDN33 neuroblastoma cells, stronger effect = higher value
# [9] = ICB984 medulloblastoma cell growth inhibition, synergistic combos for chromothripsis tumors, cisplatin or BGB combos (AID 1671451; call rule not given here;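 note: cells exposed for 96 hours before readout; 0% = vehicle DMSO and 100% = killing by high DMSO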); settings: ICB984 medulloblastoma cells, drug combinations, stronger effect = higher value
# [10] = HTB85 osteosarcoma cell growth inhibition, synergistic combos for chromothripsis tumors, BGB or cisplatin IC20 combos (AID 1671453; in the data active = inhibition above about 80%;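 note: cells exposed for 96 hours before readout; 0% = vehicle DMSO and 100% = high DMSO killing control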); settings: HTB85 osteosarcoma cells, drug combinations, stronger effect = higher value
# [11] = MDA-MB-436 breast carcinoma cell growth inhibition, synergistic combos for chromothripsis tumors, BGB or cisplatin combos (AID 1671458; call rule not given here;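 note: cells exposed for 96 hours; 0% = vehicle DMSO and 100% = killing by high DMSO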); settings: MDA-MB-436 breast carcinoma growth inhibition, drug combinations, stronger effect = higher value
# [12] = growth inhibition of BT084 medulloblastoma cells, cell-based, ICGC_MB145, cisplatin and BGB IC40 combos (AID 1671461; in the data active = inhibition above about 80%;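 note: cells exposed to drugs for 96 hours; 0% = vehicle DMSO and 100% = high DMSO full killing control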); settings: drug combinations, stronger effect = higher value
# [13] = growth inhibition of RCMB18 medulloblastoma cells, cell-based, cisplatin and BGB IC40 combos (AID 1671462; in the data active = inhibition above about 80%;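 note: cells exposed to compound for four days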); settings: stronger effect = higher value
compound,measurement,setting,value
C[C@@H]1CN(CC(=O)Nc2ccc3c(c2)Cc2cccc(-c4cc(=O)cc(N5CCOCC5)o4)c2S3)C[C@H](C)O1,AC50,[1],23.5 µM (active)
same,outcome,[2],inactive
same,AC50,[3],13.2 µM (active)
same,AC50,[4],18.6 µM (active)
same,SSMD,[5],2.96
same,cell count,[5],6620
same,plate-normalised HSF1 focus index,[5],1.15 (inactive)
same,viability,"[6]; at 0.000305 µM, OCI-C5x cells, with rucaparib 10 µM, 100% = cells with rucaparib alone",106% (inactive)
same,viability,"[6]; at 0.000305 µM, OCI-C5x cells, without rucaparib",116% (inactive)
same,viability,"[6]; at 0.000305 µM, OCI-P5x cells, with rucaparib 20 µM, 100% = cells with rucaparib alone",111% (inactive)
same,viability,"[6]; at 0.000305 µM, OCI-P5x cells, without rucaparib",119% (inactive)
same,viability,"[6]; at 0.00122 µM, OCI-C5x cells, with rucaparib 10 µM, 100% = cells with rucaparib alone",108% (inactive)
same,viability,"[6]; at 0.00122 µM, OCI-C5x cells, without rucaparib",123% (inactive)
same,viability,"[6]; at 0.00122 µM, OCI-P5x cells, with rucaparib 20 µM, 100% = cells with rucaparib alone",108% (inactive)
same,viability,"[6]; at 0.00122 µM, OCI-P5x cells, without rucaparib",121% (inactive)
same,viability,"[6]; at 0.00488 µM, OCI-C5x cells, with rucaparib 10 µM, 100% = cells with rucaparib alone",112% (inactive)
same,viability,"[6]; at 0.00488 µM, OCI-C5x cells, without rucaparib",129% (inactive)
same,viability,"[6]; at 0.00488 µM, OCI-P5x cells, with rucaparib 20 µM, 100% = cells with rucaparib alone",108% (inactive)
same,viability,"[6]; at 0.00488 µM, OCI-P5x cells, without rucaparib",108% (inactive)
same,viability,"[6]; at 0.0195 µM, OCI-C5x cells, with rucaparib 10 µM, 100% = cells with rucaparib alone",113% (inactive)
same,viability,"[6]; at 0.0195 µM, OCI-C5x cells, without rucaparib",128% (inactive)
same,viability,"[6]; at 0.0195 µM, OCI-P5x cells, with rucaparib 20 µM, 100% = cells with rucaparib alone",104% (inactive)
same,viability,"[6]; at 0.0195 µM, OCI-P5x cells, without rucaparib",108% (inactive)
same,viability,"[6]; at 0.0781 µM, OCI-C5x cells, with rucaparib 10 µM, 100% = cells with rucaparib alone",110% (inactive)
same,viability,"[6]; at 0.0781 µM, OCI-C5x cells, without rucaparib",127% (inactive)
same,viability,"[6]; at 0.0781 µM, OCI-P5x cells, with rucaparib 20 µM, 100% = cells with rucaparib alone",107% (inactive)
same,viability,"[6]; at 0.0781 µM, OCI-P5x cells, without rucaparib",109% (inactive)
same,viability,"[6]; at 0.313 µM, OCI-C5x cells, with rucaparib 10 µM, 100% = cells with rucaparib alone",106% (inactive)
same,viability,"[6]; at 0.313 µM, OCI-C5x cells, without rucaparib",132% (inactive)
same,viability,"[6]; at 0.313 µM, OCI-P5x cells, with rucaparib 20 µM, 100% = cells with rucaparib alone",102% (inactive)
same,viability,"[6]; at 0.313 µM, OCI-P5x cells, without rucaparib",98.9% (active)
same,viability,"[6]; at 1.25 µM, OCI-C5x cells, with rucaparib 10 µM, 100% = cells with rucaparib alone",101% (inactive)
same,viability,"[6]; at 1.25 µM, OCI-C5x cells, without rucaparib",138% (inactive)
same,viability,"[6]; at 1.25 µM, OCI-P5x cells, with rucaparib 20 µM, 100% = cells with rucaparib alone",91.6% (active)
same,viability,"[6]; at 1.25 µM, OCI-P5x cells, without rucaparib",93.8% (active)
same,viability,"[6]; at 5 µM, OCI-C5x cells, with rucaparib 10 µM, 100% = cells with rucaparib alone",106% (inactive)
same,viability,"[6]; at 5 µM, OCI-C5x cells, without rucaparib",132% (inactive)
same,viability,"[6]; at 5 µM, OCI-P5x cells, with rucaparib 20 µM, 100% = cells with rucaparib alone",76.3% (active)
same,viability,"[6]; at 5 µM, OCI-P5x cells, without rucaparib",81.8% (active)
same,inhibition,"[7]; at 0.5 µM, stronger effect = higher value",-5.76% (inactive) and -8.68% (inactive)
same,inhibition,"[7]; measured here: combination with BGB IC20, at 0.005 µM",12.1% and -26.9%
same,inhibition,"[7]; measured here: combination with BGB IC40, at 0.005 µM",76.1% and -29.5%
same,inhibition,"[7]; measured here: combination with BGB IC40, at 0.05 µM",-11.7% and -51.5%
same,inhibition,"[7]; measured here: combination with cisplatin, at 0.5 µM, stronger effect = higher value",39.6% and -32.3%
same,inhibition,"[7]; measured here: combination with cisplatin, at 5 µM, stronger effect = higher value",-23.3% and -90%
same,inhibition,"[8]; BGB combo, at 5 µM",2.05% and 13.3%
same,inhibition,[8]; at 0.5 µM,-17.5% (inactive) and -12.8% (inactive)
same,inhibition,"[8]; cisplatin combo, at 5 µM",-12.4% and 5.9%
same,inhibition,"[8]; measured here: with BGB IC20 combination, at 0.5 µM",-16.8% and -1.93%
same,inhibition,"[8]; measured here: with cisplatin IC20 combination, at 0.5 µM",-12.5% and -11.1%
same,inhibition,"[8]; single agent, at 5 µM",-33.9% and 16.4%
same,inhibition,"[9]; BGB IC20 combo, at 0.005 µM",4.72% and 10.1%
same,inhibition,"[9]; BGB IC40 combo, at 0.005 µM",-39.9% and -9.84%
same,inhibition,"[9]; BGB IC40 combo, at 0.05 µM",3.85% and -15.8%
same,inhibition,[9]; at 0.5 µM,-19.3% (inactive) and -37.2% (inactive)
same,inhibition,"[9]; cisplatin combo, at 0.05 µM",-0.996% and -20%
same,inhibition,"[9]; cisplatin combo, at 0.5 µM",-20.2% and -42.2%
same,inhibition,"[9]; cisplatin combo, at 5 µM",2.43% and -58.6%
same,inhibition,"[9]; measured here: 5 uM single agent, at 5 µM",-28.1% and -5.43%
same,inhibition,[10]; at 0.5 µM,-24.8% (inactive) and -13.9% (inactive)
same,inhibition,"[10]; measured here: with BGB IC20, at 0.5 µM",-22.3% and -11.4%
same,inhibition,"[10]; measured here: with BGB IC20, at 5 µM",-3.78% and 16.9%
same,inhibition,"[10]; measured here: with cisplatin IC20, at 0.5 µM",-22.4% and -22.3%
same,inhibition,"[10]; measured here: with cisplatin IC20, at 5 µM",1.95% and -37.3%
same,inhibition,"[10]; single agent, at 5 µM",-2.38% and 8.59%
same,inhibition,[11]; at 0.5 µM,-6.48% (inactive) and -14.8% (inactive)
same,inhibition,"[11]; measured here: BGB combination, at 0.5 µM",-1.79% and -20.6%
same,inhibition,"[11]; measured here: BGB combination, at 5 µM",17.7% and 3.62%
same,inhibition,"[11]; measured here: cisplatin combination, at 0.5 µM",-20.7% and -21.7%
same,inhibition,"[11]; measured here: cisplatin combination, at 5 µM",7.96% and -7.31%
same,inhibition,[12]; at 0.5 µM,-1.92% (inactive) and -6.86% (inactive)
same,inhibition,"[12]; cisplatin combination, at 0.5 µM",-3.42% and -23.5%
same,inhibition,"[12]; cisplatin combination, at 5 µM",-136% and -3.01%
same,inhibition,"[12]; measured here: BGB IC40 combination 0.05 uM, at 0.05 µM",-6.42% and -21%
same,inhibition,"[12]; single agent, at 5 µM",4.22% and -18.6%
same,inhibition,[13]; at 0.5 µM,1.57% (inactive) and -21.5% (inactive)
same,inhibition,"[13]; cisplatin combo, at 5 µM",-0.721% and -71.8%
same,inhibition,"[13]; measured here: BGB IC40 combination, at 0.05 µM",9.68% and -19.2%
same,inhibition,"[13]; measured here: combination with cisplatin, at 0.5 µM",-13.6% and -9.04%
same,inhibition,"[13]; single agent, at 5 µM",36.4% and -12.2%
